# LmPK inh = qHTS Assay for Inhibitors of Leishmania Mexicana Pyruvate Kinase (LmPK); Q27686; purified LmPK, Kinase-Glo ATP luminescence, 1 h; Potency, µM (series often up to 57.5 µM), for inactives: at the highest dose activity change, negative = inhibition, most hits filed as inhibitors; hit rate 0.37% among 290,000; also: potency is read from the fitted curve at half-maximal effect; % is scaled to controls: 0 for no effect and ±100 for the full control effect
# Target sequence (Q27686 whole entry, looked up): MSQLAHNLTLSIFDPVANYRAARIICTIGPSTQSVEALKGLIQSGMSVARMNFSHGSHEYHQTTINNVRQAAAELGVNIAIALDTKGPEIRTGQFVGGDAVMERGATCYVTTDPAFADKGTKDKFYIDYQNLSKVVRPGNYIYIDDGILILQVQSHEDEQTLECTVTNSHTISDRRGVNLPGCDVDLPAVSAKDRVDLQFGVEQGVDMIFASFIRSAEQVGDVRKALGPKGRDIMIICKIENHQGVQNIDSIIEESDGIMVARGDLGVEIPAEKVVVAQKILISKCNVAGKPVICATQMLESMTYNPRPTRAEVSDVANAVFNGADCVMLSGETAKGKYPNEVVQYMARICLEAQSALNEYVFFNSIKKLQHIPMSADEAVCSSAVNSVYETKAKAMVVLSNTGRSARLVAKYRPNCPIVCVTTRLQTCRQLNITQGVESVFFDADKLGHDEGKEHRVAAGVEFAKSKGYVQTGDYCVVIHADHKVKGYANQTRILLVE
#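 Purified LmPK (0.1 nM) with 0.5 mM PEP and 0.1 mM ADP in imidazole buffer pH 7.2 with MgCl2/KCl, 1 h at room temperature. ATP formed was read by luciferase luminescence and normalized to no-enzyme and uninhibited controls.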
# Tb PYK inh = qHTS of Trypanosoma Brucei Inhibitors | pyruvate kinase (Trypanosoma brucei), Q57TT1 | TbPYK enzyme, Kinase-Glo Plus ATP luminescence, 45 min | Potency, µM (highest dose often 76.8 µM), without a hit: top-dose activity, negative = inhibition, hits mostly inhibitors | hit rate 0.12% among 410,000 | AID 624173, 2012; also: potency is read from the fitted curve at half-maximal effect; % is scaled to controls: 0 for no effect and ±100 for the full control effect; nearly all actives have a fitted effect of over 50% in size
#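 Enzyme and substrate buffer are dispensed first and compound is pin-transferred. ADP at 130 uM final then starts the reaction, which runs 45 min at room temperature. Detection reagent is added for 10 min before luminescence is imaged.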
# CHX counter = Cycloheximide Counterscreen for Small Molecule Inhibitors of Shiga Toxin. max response, %. AID 2314, 2010. hit rate 12% among 300,000. cell reporter, cycloheximide protein synthesis inhibition counterscreen; in the data active = max response mostly above about 13%, no sharp cut-off; inactive = mostly below about 14%; also: read at 38.3 µM for the half of the compounds with a filed dose; 0% is about no effect
# FBPA Giardia inh = qHTS Assay for Inhibitors of Fructose-1,6-bisphosphate Aldolase from Giardia Lamblia | A8B2U2 | purified Giardia FBPA | Potency, µM (highest dose often 59.6 µM), without a hit: at the top dose activity, negative = inhibition, most hits filed as inhibitors | hit rate 0.71% among 290,000; also: potency is read from the fitted curve at half-maximal effect; % is scaled to controls: 0 for no effect and ±100 for the full control effect; nearly all actives have a fitted effect of over 55% in size
#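 Giardia FBPA (40 nM reagent) was preincubated 10 min at RT with compound (up to 57.5 uM final), then substrate plus GAPDH/TPI/NAD/arsenate coupling system with diaphorase/resazurin was added; resorufin fluorescence (525/598 nm) was read after 20 min.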
# RE007 growth inh = qHTS Assay for Inhibitors of the HIV-1 protein Vpr; S. pombe RE007 Vpr strain, BacTiter-Glo ATP luminescence, 24 h; hit rate 0.21% among 360,000; Potency, µM (doses to about 92.2 µM), without a hit: at the top dose activity change, negative = less growth, usual class: inhibitors; active = well fitted falling curve with a large enough effect; inconclusive = small, poorly fitted or top-dose-only effect; inactive = no such curve, though single readings can be large or run the other way; also: potency is read from the fitted curve at half-maximal effect; % is scaled to controls: 0 for no effect and ±100 for the full control effect; nearly all actives have a fitted effect of over 50% in size
#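 Fission yeast strain RE007, carrying one chromosomally integrated HIV-1 vpr copy, was seeded at OD 0.01 in PMG+AL medium with 23 nL pinned compound. After 24 h at 30 °C and 99% humidity, viability was read by BacTiter-Glo luminescence.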
# Shiga inhibitor = A qHTS for Small Molecule Inhibitors of Shiga Toxin. Vero cells, Shiga toxin protein synthesis inhibition reporter. inhibition, % at 38.7 µM. hit rate 9.2% among 290,000. AID 2315, 2010; in the data active = inhibition mostly above about 28%, no sharp cut-off; inactive = mostly below about 43%; also: 0% is about no effect
# * = called active by the depositor; u = inconclusive; x = no result shown; + = active, no number; [ ] = dose if it differs, or a comment. Many of the other results were omitted from the sample, so hits are more common in it than they were. Unless noted, calls follow the shape of the dose curve; as a rule, active = well fitted curve in the direction sought with a large enough effect; inconclusive = small, poorly fitted or top-dose-only effect, or another doubt; inactive = no such curve, though single readings can be large; an effect the other way counts as inactive or inconclusive.
SMILES,LmPK inh,Tb PYK inh,CHX counter,FBPA Giardia inh,RE007 growth inh,Shiga inhibitor
O=C(NC1CCCCC1)C(c1ccncc1)N(Cc1ccccc1)C(=O)c1ccc(-c2ccccc2)[nH]1 (stereo unspecified),-3%,2%,-2,-3%,-4%,-13
COc1ccccc1CNc1ccnc(-c2cccc(NS(C)(=O)=O)c2)n1,x,x,x,-6%,x,x
C=CCc1ccc(OCc2ccc(C(=O)Nc3ccc(NC(C)=O)cc3)o2)c(OC)c1,2%,9%,47*,3%,7%,136*
c1ccc(Nc2nnc(SCc3cccc4ccccc34)s2)cc1,1%,3%,-1,0%,8%,3
CN(c1cccc(NC(=O)COc2ccc(Cl)cc2Cl)c1)S(C)(=O)=O,2%,-4%,19*,-4%,-13%,54*
CC[N+]1(C)CCC(O)(c2ccc(OC)cc2)C(C(=O)c2ccc(OC)cc2)C1 (stereo unspecified),x,-11%,x,x,40µM*,x
Cc1ccc(SCCNCc2ccco2)cc1,1%,-10%,14*,u,-6%,46
Clc1cccc(-c2nc3c4ccccc4ccn3c2CC2CCCCC2)c1,x,-2%,x,x,-6%,x
COc1ccccc1/C=C/c1nc(C#N)c(N2CCN(c3ccccc3)CC2)o1,x,-3%,x,x,x,x
Cc1nn(-c2nnc(NC3CCCCC3)nn2)c(C)c1Br,-8%,1%,47*,-12%,-29%,+
CCc1ccc(-c2nc(CS(=O)CC(=O)NCCCN3CCC(C)CC3)c(C)o2)cc1 (stereo unspecified),-4%,3%,19*,-3%,-4%,19
CN(C)Cc1ccccc1-c1cncnc1NCc1cccs1,x,x,x,-3%,x,x
CCN1C(=O)/C(=C\c2ccc([N+](=O)[O-])s2)C(=O)NC1=S,19%,x,-1,11µM*,x,23
Fc1cccc(Cl)c1/C=C/c1cnc2ccccc2n1,-18%,u,48*,3%,-3%,75*
CCNc1ncc2nc(-c3ccc(OC)cc3)c(=O)n(Cc3cccs3)c2n1,x,x,x,3%,x,x
CCCS/C(N)=N/N=C/c1cc(C)ccc1O,1%,1%,42*,1%,u,145*
COc1ccc(C(=O)OCCOc2ccccc2C(C)=O)c(O)c1,16%,1%,13*,1%,30%,41
COc1ccc(/C(N)=N/OC(=O)c2ccc(OC)c([N+](=O)[O-])c2)cc1OC,3%,3%,-3,4%,9%,3
C/C(N)=C(/C#N)C(=O)CSc1nnc(NC(C)C)s1,-3%,-14%,30*,0%,-20%,58*
c1ccc2[nH]c(CSc3nnc(-c4ccncc4)o3)nc2c1,-2%,0%,8,-5%,-9%,-8
O=C(CSc1ncccn1)N1CCc2ccccc2C1,-4%,-11%,14*,-4%,12%,28
N=C(N)n1cccn1,x,-2%,x,x,x,x
COc1cccc(Nc2cc(C)nc3ccccc23)c1,0%,-5%,3,5%,-6%,-4
N/C(=N\OC(=O)COc1ccc(Br)cc1)c1cccnc1,1%,4%,15,6%,4%,-9
CCOC(=O)N1CCN(Cc2nc(N)nc(Nc3ccc(Oc4ccccc4)cc3)n2)CC1,3%,-2%,15*,-8%,-8%,23
SMILES,LmPK inh,Tb PYK inh,CHX counter,FBPA Giardia inh,RE007 growth inh,Shiga inhibitor
CN(CC(=O)Nc1ccccc1Br)C(=O)CCc1ccccc1,0%,6%,-3,-1%,1%,-12
C/C(=N\OC(=O)c1ccc(Cl)cc1)c1nccs1,-27%,x,-3,2%,-13%[3.69 µM],25
CCCCCCc1ccc(N2C[C@H](CCCCC)[C@@H](CC(=O)NCc3ccccc3)C2=O)cc1,6%,-2%,1,-10%,22%,-1
CCc1ccccc1C1=CC(=O)C[C@H](c2ccc(OC)cc2)C1,x,-4%,x,x,7%,x
O=C(Cn1cnc2ccccc21)OCC(=O)N1CCCCC1,x,-2%,x,x,-4%,x
COc1ccc(NC(=O)C(=O)NCC(c2ccc3c(c2)OCO3)N2CCN(C)CC2)cc1 (stereo unspecified),x,-1%[15.4 µM],x,x,x,x
Nc1nc(CSc2ccc(Cl)cc2)nc(N2CCCCC2)n1,1%,3%,13,-5%,-3%,37
O=C(/C=C/c1ccco1)c1cccnc1,-2%,-12%,5,2%,x,-4
Cc1ccc(S(=O)(=O)NC(=O)c2cc(C)n(-c3ccc(N(C)C)cc3)c2C)cc1,7%,8%,19*,24%,-5%,51*
COc1cccc(CNC(=O)CCC2CCCN(C(=O)c3ccoc3)C2)c1 (stereo unspecified),-1%,-5%,-3,0%,10%,-1
Cc1oc(-c2ccc(-c3ccccc3)cc2)nc1CN1CCN(CC(=O)N(C)C)CC1,2%,-1%,52*,3%,0%,108*
CCC(C)c1ccc(NC(=O)C/C(C)=N/NC(=O)c2cnccn2)cc1 (stereo unspecified),0%,-1%,24*,-17%,27%,48*
O=C(COC(=O)CCSc1ccc(Cl)cc1)NCc1ccccc1,-1%,-4%,-4,-2%,0%,6
Cc1ccc2nc(NC(=O)Cc3cccs3)sc2c1,1%,-9%,50*,0%,15%,125*
CCCOc1cccc(-c2cc(C(=O)NNC(=S)NCC)c3ccccc3n2)c1,6%,-5%,25*,-13%,-9%,87*
O=C(O)c1ccccc1-c1ccccc1C(=O)Nc1ccc2c(c1)CCC2,-1%,-1%,2,0%,-1%,x
Cc1nc(NC(=O)C23CC4CC(CC(C4)C2)C3)sc1Cc1ccc2c(c1)OCO2,6%,2%,25*,1%,11%,67*
CCCN1CCN(CCCNC(=O)c2ccc3nc(N4CCCCC4)sc3c2)CC1,-1%,-1%,13*,-11%,-1%,19
COc1ccccc1CNC(=O)c1ccc(N2CCCC2)c(NC(=O)NCc2ccc(F)cc2)c1,x,4%,x,x,x,x
CC(C)(C)[C@H]1C=C(C(=O)Nc2ccccc2)O[C@@H](OCc2ccc(CO)cc2)C1,3%,0%,12*,-10%,9%,18
CCc1ccc(-c2cn3nc(C)c(C)nc3n2)cc1,1%,-15%,-1,5%,-24%,-24
COc1ccccc1OCc1nnc(SCC(=O)N2CCCCC2)o1,2%,1%,-1,7%,-4%,-10
CCC(C)/C=C(C)/C=C/C1=CC2=C(Cl)C(=O)C(C)(OC(C)=O)C(=O)C2=CO1 (stereo unspecified),-29%,1%,11*,-5%,-13%,24
CC(C)=NNc1nc(-c2ccc([N+](=O)[O-])cc2)cs1,-1%,-5%,22*,-6%,153%,18*
Cc1csc(SCC(=O)Nc2cccc3nsnc23)n1,-2%,-1%,20*,1%,-16%,24
COc1ccc(NS(=O)(=O)c2ccc(NC(=S)NC(=O)/C=C/c3ccccc3)cc2)nn1,1%,1%,3,-5%,3%,-13

# High-throughput results: PubChem, National Center for Advancing Translational Sciences (NCATS)
